Results taken from publication PMC4552634, “A New Set of Chemical Starting Points with Plasmodium falciparum Transmission-Blocking Potential for Antimalarial Drug Discovery” (PLoS ONE, 2015).
In all, about 13,000 compounds went through this assay and about 3,200 (25%) showed an effect of 50% or more. The list shows a part of the results.

system: P. falciparum stage V gametocytes; design: BacTiter-Glo ATP luminescence viability of purified stage V gametocytes in 384-well plates, per cent inhibition versus DMSO; settings: 48 h, 5 µM; inhibitor

**Q.** Which “% Inhibition” value does the source give for `CO/C(=C\C=C\c1cc2cc(Cl)c(Cl)cc2[nH]1)C(=O)NCCN1CCCCC1` [TCMDC-139019] here?
**A.** 39.34%

**Q.** How did the “% Inhibition” value turn out when `COc1cc2nccc(Nc3cccc(Oc4ccccc4)c3)c2cc1OC.Cl` [TCMDC-137216] was run?
**A.** 29.43%

**Q.** For `COc1cccc(Nc2nc(C)cc(NCc3ccc(-c4c(C)noc4C)cc3)n2)c1` [TCMDC-133451], which “% Inhibition” value is on record?
**A.** 9.249%

**Q.** Which “% Inhibition” value does the source give for `O=C(Nc1cccc(OCc2ccccc2)c1)c1ccc(CN2CCC(Cc3ccccc3)CC2)cc1` [TCMDC-136885] here?
**A.** -23.99%

**Q.** Which “% Inhibition” value does the source give for `CN(C)c1ccc(-c2csc(C(=O)NCC3CCN(Cc4cccc(C(F)(F)F)c4)C3)c2)cc1` (stereo not shown) [TCMDC-134486] here?
**A.** 49.29%

**Q.** How did the “% Inhibition” value turn out when `Cc1cc(-c2cc(-c3ccc(OCCN(C)C)cc3)[nH]c2-c2ccc3c(c2)CCC3=NO)ccn1` [TCMDC-141302] was run?
**A.** 25.92%

**Q.** Which “% Inhibition” value does the source give for `COc1cc(C(F)(F)F)c2cc(CNCCCNc3nc4ccccc4[nH]3)[nH]c2c1` [TCMDC-140014] here?
**A.** 33.56%

**Q.** With `CC(=O)Nc1cccc(C(=O)Nc2ccc(-c3cccc(-c4nc5c(C)cccc5[nH]4)c3)cc2)c1` [TCMDC-132141] as the compound, how does the “% Inhibition” value read?
**A.** -0.1401%

**Q.** For `COc1cc(NC(=O)c2cccs2)c(C(=O)NCc2ccc(C)cc2)cc1OC` [TCMDC-125007], which “% Inhibition” value is on record?
**A.** 20.88%

**Q.** For `Cl.NC(=O)c1cnc2cc(-c3ccoc3)ccc2c1Nc1ccc(NC(=O)Nc2ccccc2Cl)cc1` [TCMDC-135442], which “% Inhibition” value is on record?
**A.** 70.72%

**Q.** For `O=C(/C=C/c1ccc(Cl)c(Cl)c1)NC1CCN(Cc2ccc(O)cc2)C1` (stereo not drawn) [TCMDC-141739], which “% Inhibition” value is on record?
**A.** 26.39%

**Q.** For `O=C(NCc1ccccn1)C(c1cc2ccccc2o1)N1CCN(C(c2ccccc2)c2ccccc2)CC1` (stereo not shown) [TCMDC-141024], which “% Inhibition” value is on record?
**A.** 9.637%

**Q.** `Cc1cc(Cl)ccc1NC(=O)NCCCCCN1CCC(c2c[nH]c3ccccc23)CC1` [TCMDC-139168] was tested. Which “% Inhibition” value did it give?
**A.** -22.23%

**Q.** For `COc1ccc(CNCc2ccc(-c3ccc(-c4nc5ccccc5[nH]4)cc3)cc2)cc1.O=C(O)C(F)(F)F` [TCMDC-132730], which “% Inhibition” value is on record?
**A.** 80.88%

**Q.** How did the “% Inhibition” value turn out when `N#Cc1ccc(NC(=O)Nc2ccc(OC(F)(F)F)cc2)cc1` [TCMDC-123773] was run?
**A.** 69.14%

**Q.** For `c1cc(CNCCc2ccncc2)cc(-c2cccc(-c3nc4ccccc4[nH]3)c2)c1` [TCMDC-132858], which “% Inhibition” value is on record?
**A.** 84.49%

**Q.** With `Cc1csc2nc(C(C)c3ccc(NC(=O)c4cccs4)cc3)oc(=O)c12` (stereo not drawn) [TCMDC-139034] as the compound, how does the “% Inhibition” value read?
**A.** 5.722%

**Q.** Which “% Inhibition” value does the source give for `COC(=O)c1cccc(CNCc2ccc(-c3ccc(-c4nc5cccc(C)c5[nH]4)cc3)cc2)c1.O=C(O)C(F)(F)F` [TCMDC-132957] here?
**A.** 77.27%

**Q.** For `CC(C#N)Cc1ccc(-c2cnc(N)c3cc(-c4ccnc(N)n4)ccc23)cc1` (stereo not shown) [TCMDC-134547], which “% Inhibition” value is on record?
**A.** 15.83%

**Q.** Which “% Inhibition” value does the source give for `CCN(CCCN1CCCCC1)c1nc(C)cc(Nc2ccc(Cl)cc2)n1` [TCMDC-137045] here?
**A.** 21.21%

**Q.** Which “% Inhibition” value does the source give for `CCCCn1c(-c2ccco2)nc2c(c(=O)c3ccccc3n2C)c1=O` [TCMDC-124920] here?
**A.** 70.03%

**Q.** With `O=C(Nc1cccc(-c2ccc(-c3nc4ccccc4[nH]3)cc2)c1)Nc1ccc2c(c1)OCO2` [TCMDC-133164] as the compound, how does the “% Inhibition” value read?
**A.** -3.868%

**Q.** For `CCNC(=O)Nc1ccc(-c2cccc(-c3nc4c(C)cccc4[nH]3)c2)cc1` [TCMDC-133171], which “% Inhibition” value is on record?
**A.** -9.855%

**Q.** With `Cc1cccc2[nH]c(-c3cccc(-c4cccc(CNC(C)C)c4)c3)nc12` [TCMDC-132738] as the compound, how does the “% Inhibition” value read?
**A.** -9.933%

**Q.** `Cc1ccc(Cn2ncc(NC3CCNCC3)c(Cl)c2=O)cc1NC(=O)Nc1ccc(-c2ccccc2)cc1` [TCMDC-141929] was tested. Which “% Inhibition” value did it give?
**A.** 95.66%

**Q.** How did the “% Inhibition” value turn out when `O=C(Nc1ccc(Cl)c(Cl)c1)Nc1ccc2nccc(N3CCNCC3)c2c1` [TCMDC-139452] was run?
**A.** -0.1389%

**Q.** Which “% Inhibition” value does the source give for `O=C(/C=C/c1ccccc1O)NCCCCCN1CCC(c2c[nH]c3ccccc23)CC1` [TCMDC-139697] here?
**A.** 92.48%

**Q.** Which “% Inhibition” value does the source give for `Nc1ncc(-c2cn[nH]c2)cc1-c1nc2ccc(Cl)cc2[nH]1` [TCMDC-133560] here?
**A.** -7.229%

**Q.** Which “% Inhibition” value does the source give for `Cc1cccc2nc(-c3ccc(-c4cccc(CNCC5CCCO5)c4)s3)[nH]c12.O=C(O)C(F)(F)F` (stereo not shown) [TCMDC-133094] here?
**A.** 10.18%

**Q.** How did the “% Inhibition” value turn out when `CN(C)CCN(C)Cc1ccc(-c2cccc(-c3nc4ccccc4[nH]3)c2)cc1` [TCMDC-132567] was run?
**A.** 5.675%

**Q.** Which “% Inhibition” value does the source give for `CC(=O)Nc1ccc2[nH]cc(C3CCN(CCC4CCN(C(=O)/C=C/c5ccc(Cl)c(Cl)c5)CC4)CC3)c2n1` [TCMDC-140113] here?
**A.** -31.57%

**Q.** `O=C(Nc1ccc(I)cc1)N1CCc2sccc2C1CN1CCCCC1` (stereo not shown) [TCMDC-136648] was tested. Which “% Inhibition” value did it give?
**A.** -39.22%

**Q.** For `Nc1nc(N)c2c(ccc3c2ccn3CCCF)n1` [TCMDC-138623], which “% Inhibition” value is on record?
**A.** 32.47%

**Q.** How did the “% Inhibition” value turn out when `Cc1nc(NCc2ccccc2)cc(NCC(O)c2ccc(O)cc2)n1` (stereo not shown) [TCMDC-135163] was run?
**A.** 19.67%

**Q.** With `O=C(NCCCCCN1CCC(c2c[nH]c3ccccc23)CC1)Nc1ccc(I)c(Cl)c1` [TCMDC-139202] as the compound, how does the “% Inhibition” value read?
**A.** -23.12%

**Q.** `CC(=O)Nc1ccc(OCCCN(Cc2ccccc2OC(F)(F)F)c2ccc(C(F)(F)F)c(C#N)c2)c(Cl)c1` [TCMDC-132789] was tested. Which “% Inhibition” value did it give?
**A.** 32.58%

**Q.** With `O=C(C=Cc1ccc(Br)cc1)NC1CCC(CN2CCC(c3c[nH]c4ccccc34)CC2)CC1` (stereo not shown) [TCMDC-139948] as the compound, how does the “% Inhibition” value read?
**A.** 31.75%

**Q.** Which “% Inhibition” value does the source give for `Cc1ccc(CON2C(N)=NC(N)=NC23CCCCC3)c2ccccc12` [TCMDC-131589] here?
**A.** 35.49%

**Q.** Which “% Inhibition” value does the source give for `CN1CCc2cc(O)c(NS(=O)(=O)c3ccc(-c4ccc(Cl)cc4)cc3)cc2CC1` [TCMDC-141501] here?
**A.** -85.22%

**Q.** How did the “% Inhibition” value turn out when `CC(C)C[C@H](NC(=O)c1ccc(OCCN2CCOCC2)cc1)C(=O)N[C@H](/C=N/N(C)C(=O)c1ccccc1)CCc1ccccc1` [TCMDC-135854] was run?
**A.** 17.32%

**Q.** Which “% Inhibition” value does the source give for `CC(C)CNC(=O)c1cncc(-c2ccc(CNCCCc3ccccc3)cc2)c1` [TCMDC-134247] here?
**A.** -10.62%

**Q.** With `NC1=NC(c2ccccc2)N(OCc2ccccc2)C(N)=N1` (stereo not shown) [TCMDC-131586] as the compound, how does the “% Inhibition” value read?
**A.** -5.605%

**Q.** `O=C(Nc1ccc(-c2nc3ccccc3[nH]2)cc1)c1cncc(Br)c1` [TCMDC-123692] was tested. Which “% Inhibition” value did it give?
**A.** 2.548%

**Q.** How did the “% Inhibition” value turn out when `COc1ccc(-c2cccc(CNCc3ccc(F)cc3)c2)cc1S(=O)(=O)NCCN1CCCC1` [TCMDC-132408] was run?
**A.** 73.1%

**Q.** For `Cc1nc(Nc2cc(Cl)ccc2O)nc(Nc2cc(Cl)ccc2O)c1[N+](=O)[O-]` [TCMDC-125765], which “% Inhibition” value is on record?
**A.** -25.8%

**Q.** How did the “% Inhibition” value turn out when `CCCn1c(Sc2ccc(C#N)c([N+](=O)[O-])c2)nnc1-c1ccc(N(C)C)cc1` [TCMDC-135610] was run?
**A.** 57.06%

**Q.** With `CCC(N)(C#Cc1ccc(-c2c(C)[nH]c(C)c(Br)c2=O)cc1)CC` [TCMDC-134693] as the compound, how does the “% Inhibition” value read?
**A.** 83.96%

**Q.** How did the “% Inhibition” value turn out when `COc1ccc(-c2cnc3[nH]cc(-c4ccncc4)c3c2)cc1OC` [TCMDC-135853] was run?
**A.** 140.3%

**Q.** With `O=C(NC1CC1)c1ccc(N2CCC(Cc3ccccc3)CC2)c([N+](=O)[O-])c1` [TCMDC-123724] as the compound, how does the “% Inhibition” value read?
**A.** 45.67%

**Q.** How did the “% Inhibition” value turn out when `Cc1ccc(N2CCN(C(=O)c3cccc(-c4cncc5nc(-c6ccco6)n(C)c45)c3)CC2)nc1` [TCMDC-134992] was run?
**A.** -10.32%

**Q.** With `c1cncc(NCc2ccc(-c3cc4ccncc4cc3OC3CCNCC3)s2)c1` [TCMDC-134161] as the compound, how does the “% Inhibition” value read?
**A.** 28.32%

**Q.** Which “% Inhibition” value does the source give for `CC(NC(C)c1cccc(Cl)c1)C(=O)Nc1cc(C(F)(F)F)ccc1N1CCOCC1` (stereo not drawn) [TCMDC-125061] here?
**A.** -33.15%

**Q.** Which “% Inhibition” value does the source give for `Cc1[nH]nc2ccc(-c3cc(OC[C@@H](N)Cc4ccccc4)cnc3-c3ccccc3OCc3cccc(F)c3)cc12` [TCMDC-136224] here?
**A.** -9.479%

**Q.** Which “% Inhibition” value does the source give for `COc1ccc(C(=O)CCC(=O)N(Cc2ccc(-c3ccc(CNCCc4ccc(S(C)(=O)=O)cc4)cn3)cc2)C2CCN(Cc3ccccc3)CC2)cc1F` [TCMDC-141516] here?
**A.** 12.43%

**Q.** For `CCCCCC(=O)N1CCOC(CCN2CCc3c(c4ccccc4n3C)C2)(c2ccc(Cl)c(Cl)c2)C1` (stereo not shown) [TCMDC-135564], which “% Inhibition” value is on record?
**A.** -20.19%

**Q.** How did the “% Inhibition” value turn out when `N#Cc1ccc2c(c1)CN(CCC1CCC(NC(=O)c3cc4ccccc4cc3N)CC1)CC2` (stereo not shown) [TCMDC-139164] was run?
**A.** 18.76%

**Q.** With `O=C(Nc1cccc(C(F)(F)F)c1)Nc1cc(F)c(F)cc1Cl` [TCMDC-123779] as the compound, how does the “% Inhibition” value read?
**A.** 32.47%

**Q.** `COc1c(C2CCN(CCCCNC(=O)c3ccc(-c4ccc(C#N)cc4)cc3)CC2)cc(Cl)c2c1CCCC2` [TCMDC-135288] was tested. Which “% Inhibition” value did it give?
**A.** -31.75%

**Q.** With `O=c1[nH]ccc2nc(N[C@@H]3CCNC3)nc(Nc3cccc(S(=O)(=O)N4CCOCC4)c3)c12` [TCMDC-135047] as the compound, how does the “% Inhibition” value read?
**A.** 89.83%

**Q.** With `Cc1cccc2nc(-c3ccc(-c4ccc(NC(=O)Nc5ccc(Cl)c(Cl)c5)cc4)s3)[nH]c12` [TCMDC-133273] as the compound, how does the “% Inhibition” value read?
**A.** -52.78%

**Q.** For `c1ccc(Oc2ccc(Nc3ccnc(Nc4cccc(CNCCCN5CCOCC5)c4)n3)cc2)cc1` [TCMDC-138615], which “% Inhibition” value is on record?
**A.** 95.32%

**Q.** For `CN1CCN(c2ccc(Cl)cc2NC(=O)C2COc3ccccc3O2)CC1` (stereo not shown) [TCMDC-124321], which “% Inhibition” value is on record?
**A.** 9.444%

**Q.** Which “% Inhibition” value does the source give for `O=C(Cc1ccc(-n2cnnn2)cc1)N(Cc1cncn1Cc1cccc(C(F)(F)F)c1)CC1CC1` [TCMDC-132461] here?
**A.** 5.053%

**Q.** Which “% Inhibition” value does the source give for `Cc1cccc(Nc2nccc(NCC(O)c3ccc(C(F)(F)F)cc3)n2)c1` (stereo not shown) [TCMDC-136592] here?
**A.** -12.82%
